Among the data in PubChem BioAssay are inhibition, cell count and nuclei count values, retold here.

A word on the inhibition: it is the relative decrease from the control value, in per cent.

Activity calls are given as the source filed them.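 How the source made its calls, unless noted: active means visually confirmed hit in the image check and inhibition above 20%; inconclusive means visually confirmed hit but inhibition not above 20%; inactive means no visual hit in the image check.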

The nature of one experiment: inhibitors of TNFa-induced NFkB p65 translocation, primary screen, imaging, HUVEC, MLSMR starter and 10KST1 sets (AID 438;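 active means inhibition above 20% together with a positive visual image hit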;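 further: compound added about 3h40 before a 20 min TNFalpha stimulation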;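 on inhibition: signal is the nuclear over cytoplasmic p65 intensity ratio per well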). Conditions: HUVEC TNFa-induced p65 nuclear translocation; cell count: measured here: nuclei count (cytotoxicity indicator), at 2.08 µM; inhibition: at 2 µM, stronger effect = higher value, 0% TNFa-plus-vehicle, 100% no-TNFa wells.
Consider `O=C1CC(N(O)C2CC(=O)N(Cc3ccccc3)C2=O)C(=O)N1Cc1ccccc1` (stereo not drawn), for which the inhibition is -16.2% (inactive) and the cell count was 269.
On to `CC1(C)CC(NC(=O)C23CCC(C)(/C(=N/O)C2)C3(C)C)CC(C)(C)N1` (stereo not drawn), for which the cell count is 378 and the inhibition is -8.3% (inactive).
In the case of `O=c1[nH]c(-c2ccccn2)nc2ccccc12`, the inhibition was -9% (inactive) and the cell count amounted to 336.
Regarding `Cc1nnc(SCC2=C(C(=O)O)N3C(=O)[C@@H](NC(=O)Cn4cnnn4)[C@H]3SC2)s1`, the inhibition is -2.9% (inactive) and the cell count was 628.
As for `O=C(O)c1cc(=O)c2c(OCC(O)COc3cccc4oc(C(=O)O)cc(=O)c34)cccc2o1`, the inhibition was -2.9% (inactive) and the cell count came to 472.
With `c1ccc(-c2nc(NCC3CCCO3)c3ccccc3n2)nc1` (stereo not drawn), the cell count was determined as 365 and the inhibition is 0% (inactive).
As to `CC[C@H]1OC(=O)C[C@@H](O)[C@H](C)[C@@H](O[C@@H]2O[C@H](C)C[C@H](N(C)C)[C@H]2O)[C@@H](CC=O)C[C@@H](C)C(=O)C=C[C@]2(C)O[C@H]2[C@@H]1C`, the cell count was 610 and the inhibition is -3.7% (inactive).
On to `CC(C)NCC(O)COc1cccc2[nH]ccc12` (stereo not drawn), for which the cell count worked out at 631 and the inhibition is -11.5% (inactive).
For `Cc1ccc2cc(CN(C(=O)c3ccco3)c3ccccc3C)c(=O)[nH]c2c1`, the cell count was determined as 334 and the inhibition is 8.3% (inactive).
In the case of `CN1CCN(Cc2c(O)ccc3c(-c4ccccc4)cc(=O)oc23)CC1`, the cell count amounted to 362 and the inhibition was 6% (inactive).
In the same order, the values of `Cc1cc(N2C(=O)C(=O)/C(=C(/O)c3ccccc3)C2c2cccc(Br)c2)no1` (stereo not drawn) are 298 and -10.2% (inactive).
As to `COc1ccc(C(=O)Nc2nc(N)n(-c3ccccc3)n2)cc1OC`, the inhibition is 11.6% (inactive) and the cell count came out at 328.
For `Cc1ccc(N2C(=O)C3ON(c4ccccc4)C(c4ccncc4)C3C2=O)cc1` (stereo not drawn) the same measures were 1.9% (inactive) and 381.

A short description of the next experiment: endothelial E-selectin expression blockers – imaging, HUVEC, immunofluorescence, MLSMR starter and 10KST1 sets, primary screen (AID 487).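 On inhibition: signal is fraction of cell area covered by stained E-selectin grains.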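 On nuclei count: 100% = median nuclei count of all wells on the same plate.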 The settings on record: HUVEC TNFalpha-induced E-selectin immunofluorescence imaging, at 2 µM; inhibition: stronger effect = higher value; nuclei count: measured here: cell number, toxicity.
As to `Cc1cccc(C)c1N1C(=O)C2ON(c3ccccc3)C(c3ccncc3)C2C1=O` (stereo not drawn), the nuclei count came out at 141% and the inhibition was -151% (inactive).
Consider `COc1ccc(C2C=C(c3ccc(Cl)cc3)Nc3nc(NC(C)=O)nn32)cc1` (stereo not drawn), for which the nuclei count came to 159% and the inhibition is -27.6% (inactive).
In the same order, the values of `CC(C)Cc1ccc(C(C)C(=O)O)cc1` (stereo not drawn) are 132% and -67.2% (inactive).
Turning to `COCCCNc1nc(-c2ccncc2)nc2ccccc12`, the inhibition is -227% (inactive) and the nuclei count was found to be 126%.
`CCCOC(=O)C1[C@H]2C(=O)N(Cc3ccco3)C[C@]23C=C[C@H]1O3` (stereo partly drawn): the inhibition was -90.3% (inactive) and the nuclei count stood at 155%.
Turning to `COc1ccc(CNC(=O)[C@H](C)NC(=O)C2CCN(S(=O)(=O)c3ccc(C)cc3)CC2)cc1`, the nuclei count came out at 110% and the inhibition is -34.1% (inactive).
`N#C/C(=N\O)c1nc(-c2ccccc2)cs1`: the nuclei count was 149% and the inhibition is -12.9% (inactive).
Regarding `Oc1ccc(Br)cc1-c1cc(-c2ccccc2F)[nH]n1`, the inhibition is -88.6% (inactive) and the nuclei count was 116%.
Take `COc1ccc(/C(O)=C2/C(=O)C(=O)N(CCN3CCOCC3)C2c2ccccn2)cc1OC` (stereo not drawn): the nuclei count stood at 158% and the inhibition was -125% (inactive).
For `CCOc1ccc(/C(O)=C2/C(=O)C(=O)N(c3nc(C)c(C)s3)C2c2ccco2)cc1` (stereo not drawn), the nuclei count was determined as 106% and the inhibition is -54.1% (inactive).
Take `O=C1C2ON(c3ccccc3)C(c3ccncc3)C2C(=O)N1c1ccccc1` (stereo not drawn): the inhibition is -13.9% (inactive) and the nuclei count stood at 147%.
Regarding `CCOC(=O)N1CCN(/C=C(\C#N)c2nc3ccccc3s2)CC1`, the inhibition was -5.3% (inactive) and the nuclei count is 136%.
For `CCOc1ccc(C2C(C(=O)c3ccc(C)o3)=C(O)C(=O)N2CCN2CCOCC2)cc1OC` (stereo not drawn) the same measures were -49.4% (inactive) and 93.8%.
Take `CC(C)(C)c1ccc(C(O)CCCN2CCC(C(O)(c3ccccc3)c3ccccc3)CC2)cc1` (stereo not drawn): the nuclei count was found to be 108% and the inhibition is -51.1% (inactive).
Turning to `O=C(O)CCCCCN1C(=O)CCC1=O`, the nuclei count is 154% and the inhibition was -216% (inactive).
As for `CC(=O)O[C@H]1C(=O)[C@]2(C)[C@H]([C@H](OC(=O)c3ccccc3)[C@]3(O)C[C@H](OC(=O)[C@H](O)[C@@H](NC(=O)c4ccccc4)c4ccccc4)C(C)=C1C3(C)C)[C@]1(OC(C)=O)CO[C@@H]1C[C@@H]2O`, the nuclei count worked out at 105% and the inhibition was -188% (inactive).
As to `CC[N+](C)(C)Cc1ccccc1Br`, the inhibition is -101% (inactive) and the nuclei count is 123%.
Take `O=C1C(CCS(=O)c2ccccc2)C(=O)N(c2ccccc2)N1c1ccccc1` (stereo not drawn): the nuclei count is 124% and the inhibition was -95.5% (inactive).
For the compound `Cc1ccc(N2C(=O)C3ON(c4ccccc4)C(c4ccncc4)C3C2=O)c(C)c1` (stereo not drawn), the nuclei count worked out at 164% and the inhibition was -152% (inactive).
Take `N#Cc1nc(-c2ccccc2Cl)oc1N1CCCCC1`: the nuclei count turned out to be 150% and the inhibition was -134% (inactive).
In the same order, the values of `CC1=CC(c2ccccc2)n2nc(N3C(=O)C4CC=CCC4C3=O)nc2N1` (stereo not drawn) are 153% and -63.7% (inactive).
